Measurements published in PubChem BioAssay (Tox21).
Values without a mark were called inactive. Inconclusive results are not listed. Where a call stands in place of a potency, no number is given. The source made the active and inactive calls. Calls follow the shape of the dose curve; as a rule, active = well fitted curve in the direction sought with a large enough effect in the repeat runs; inconclusive = weak or mixed curves; inactive = no such curve, though single readings can be large; an effect the other way counts as inactive or inconclusive.

Legend:
[1] = Caspase-3/7 induction in HepG2 cells by small molecules, qHTS assay (AID 1346978); also: nearly all actives have a fitted effect of over 15% in size
Outline: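 Wild-type HepG2 cells (2,000/well) were settled 5 h at 37 C, 5% CO2, then exposed to compounds in DMSO for 17 h. Caspase-3/7 activity was read by luminescence 30 min after adding Caspase-Glo 3/7 reagent at room temperature.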

[2] = Caspase-3/7 induction in CHO-K1 cells by small molecules, qHTS cell viability counter screen (AID 1346979); also: nearly all actives have a fitted effect of over 35% in size
Outline: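 Cytotoxicity counter screen run in parallel with the caspase-3/7 assay: CHO-K1 cells, 16hr compound treatment at 37C, then CellTiter-Fluor for 1hr before fluorescence reading.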

[3] = Caspase-3/7 induction in CHO-K1 cells by small molecules, qHTS assay (AID 1346980); also: nearly all actives have a fitted effect of over 15% in size
Outline: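 Wild-type cells were seeded at 1,500 per well and settled 5 hr at 37 C, 5% CO2, then exposed to DMSO-dissolved compounds for 17 hr. Caspase-Glo 3/7 reagent was added, and luminescence was read after 30min at room temperature.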

[4] = Caspase-3/7 induction in HepG2 cells by small molecules, qHTS cell viability counter screen (AID 1346981); also: nearly all actives have a fitted effect of over 30% in size
Outline: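 After a 5-hr attachment period at 37 C and 5% CO2, wild-type HepG2 cells received compounds in DMSO. Sixteen hours later CellTiter-Fluor was dispensed and the fluorescent signal quantified after a further hour.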

[5] = biological target: Nuclear receptor subfamily 1 group I member 2 (Homo sapiens) (UniProt O75469); assay: Human pregnane X receptor (PXR) small molecule agonists, qHTS assay (AID 1346982); also: nearly all actives have a fitted effect of over 35% in size
Chain of Nuclear receptor subfamily 1 group I member 2 (Homo sapiens) (O75469 whole entry, looked up): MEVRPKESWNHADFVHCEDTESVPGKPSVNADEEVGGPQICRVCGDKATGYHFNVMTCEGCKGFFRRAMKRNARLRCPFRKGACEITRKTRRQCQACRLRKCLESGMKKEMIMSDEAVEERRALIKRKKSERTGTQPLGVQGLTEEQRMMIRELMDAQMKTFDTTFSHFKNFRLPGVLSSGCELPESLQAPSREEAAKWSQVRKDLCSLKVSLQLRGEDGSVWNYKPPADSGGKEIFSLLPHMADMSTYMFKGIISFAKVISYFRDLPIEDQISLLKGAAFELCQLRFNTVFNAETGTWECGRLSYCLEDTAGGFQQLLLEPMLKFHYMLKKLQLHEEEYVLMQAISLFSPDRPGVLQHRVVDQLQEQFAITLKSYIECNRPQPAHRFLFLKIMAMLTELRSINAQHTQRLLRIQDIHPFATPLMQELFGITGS
Outline: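 Tox21 qHTS; PXR-Luc HepG2; compounds pinned from DMSO; 24 hr, 37 C; ONE-Glo luciferase detection, 30 min room temperature.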

[6] = biological target: Nuclear receptor subfamily 1 group I member 2 (Rattus norvegicus) (UniProt Q9R1A7); assay: Rat pregnane X receptor (rPXR) activation by small molecules, qHTS assay (AID 1346983); conditions: rPXR luciferase reporter cells, One-Glo luminescence, 24 h; max activation: stronger effect = higher value; also: nearly all actives have a fitted effect of over 20% in size
Chain of Nuclear receptor subfamily 1 group I member 2 (Rattus norvegicus) (Q9R1A7 whole entry, looked up): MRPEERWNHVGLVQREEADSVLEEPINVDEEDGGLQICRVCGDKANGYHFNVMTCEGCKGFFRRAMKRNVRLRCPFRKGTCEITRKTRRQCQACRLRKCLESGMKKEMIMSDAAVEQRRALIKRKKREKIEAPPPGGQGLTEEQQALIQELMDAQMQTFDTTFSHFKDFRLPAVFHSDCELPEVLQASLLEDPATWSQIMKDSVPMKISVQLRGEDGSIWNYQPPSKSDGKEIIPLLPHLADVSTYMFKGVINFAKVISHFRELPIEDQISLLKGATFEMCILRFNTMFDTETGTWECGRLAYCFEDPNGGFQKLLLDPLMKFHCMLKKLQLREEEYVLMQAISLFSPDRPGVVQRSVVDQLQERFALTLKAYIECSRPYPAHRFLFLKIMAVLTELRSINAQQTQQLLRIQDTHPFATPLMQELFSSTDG
Outline: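 Cell-based rPXR luciferase reporter assay, 2,000 cells per well, rested 5hr at 37 C before compound addition in DMSO, then 24 hr at 37 C. One-Glo reagent was added and luminescence read after 30 min at room temperature.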

[7] = biological target: Nuclear receptor subfamily 1 group I member 2 (Homo sapiens) (UniProt O75469); assay: CYP3A4 induction through human pregnane X receptor (PXR) by small molecules, qHTS assay (AID 1346984); also: nearly all actives have a fitted effect of over 40% in size
Outline: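 Cells (DPX-2; HepG2 with PXR element plus CYP3A4-promoter luciferase) settled 5hr, then were treated 24hr at 37C. A 3hr, 3uM-final Luciferin-IPA step preceded luminescence measurement with One-Glo.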

[8] = biological target: Nuclear receptor subfamily 1 group I member 2 (Homo sapiens) (UniProt O75469); assay: Human pregnane X receptor (PXR) activation by small molecules, qHTS assay (AID 1346985); also: nearly all actives have a fitted effect of over 40% in size
Outline: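 DPX-2 cells (HepG2 co-transfected with a PXR response element and a CYP3A4-promoter luciferase construct) were seeded at 2,000 per well, rested 5 hr at 37C, then exposed to DMSO-dissolved compounds for 24 hr. Activation was read as luciferase luminescence.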

[9] = biological target: Cytochrome P450 2D6 (Homo sapiens) (UniProt P10635); assay: Cytochrome P450 Family 2 Subfamily D Member 6 (CYP2D6) small molecule antagonists: luciferase reporter qHTS assay (AID 1671196); also: nearly all actives have a fitted effect of over 50% in size
Chain of Cytochrome P450 2D6 (Homo sapiens) (P10635 whole entry, looked up): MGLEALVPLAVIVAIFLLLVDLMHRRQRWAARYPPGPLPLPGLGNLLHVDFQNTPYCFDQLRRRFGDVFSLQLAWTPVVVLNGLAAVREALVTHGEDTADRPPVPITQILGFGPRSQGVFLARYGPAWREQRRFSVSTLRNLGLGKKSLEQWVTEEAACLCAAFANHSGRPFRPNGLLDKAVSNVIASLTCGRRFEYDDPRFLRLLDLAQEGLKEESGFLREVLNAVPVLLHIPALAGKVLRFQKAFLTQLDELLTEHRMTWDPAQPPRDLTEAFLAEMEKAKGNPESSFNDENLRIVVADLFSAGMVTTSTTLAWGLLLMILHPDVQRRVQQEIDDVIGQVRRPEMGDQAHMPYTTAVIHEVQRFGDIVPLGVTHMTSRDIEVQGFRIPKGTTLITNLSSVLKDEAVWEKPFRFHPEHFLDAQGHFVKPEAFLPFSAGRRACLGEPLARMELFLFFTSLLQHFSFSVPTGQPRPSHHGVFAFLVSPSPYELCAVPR
Outline: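 Room-temperature luminescent CYP2D6 activity assay: compound preincubated 10 min with enzyme–substrate mix, NADPH-initiated reaction 1 h, detection reagent 20 min before reading.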

[10] = biological target: Cytochrome P450 2C19 (Homo sapiens) (UniProt P33261); assay: Cytochrome P450 Family 2 Subfamily C Member 19 (CYP2C19) small molecule antagonists: luciferase reporter qHTS assay (AID 1671197); also: nearly all actives have a fitted effect of over 65% in size
Chain of Cytochrome P450 2C19 (Homo sapiens) (P33261 whole entry, looked up): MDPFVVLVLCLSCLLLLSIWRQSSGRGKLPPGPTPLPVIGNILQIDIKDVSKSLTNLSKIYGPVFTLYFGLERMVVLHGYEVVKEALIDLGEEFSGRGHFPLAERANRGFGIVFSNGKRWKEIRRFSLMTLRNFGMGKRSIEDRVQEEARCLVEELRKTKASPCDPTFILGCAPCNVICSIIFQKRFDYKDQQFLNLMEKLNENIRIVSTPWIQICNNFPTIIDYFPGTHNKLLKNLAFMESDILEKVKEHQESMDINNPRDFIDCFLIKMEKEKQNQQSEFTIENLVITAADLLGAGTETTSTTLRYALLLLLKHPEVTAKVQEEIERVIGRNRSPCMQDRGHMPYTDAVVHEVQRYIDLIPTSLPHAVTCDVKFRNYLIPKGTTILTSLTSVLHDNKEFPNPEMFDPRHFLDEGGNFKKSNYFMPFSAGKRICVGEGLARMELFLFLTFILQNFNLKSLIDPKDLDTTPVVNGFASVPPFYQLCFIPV
Outline: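 Light output is proportional to CYP2C19 activity: proluciferin substrate is converted to luciferin, then detected by a luciferin detection reagent that also stops the 1 h, 37C NADPH-driven reaction. Ketoconazole serves as positive control.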
Potency is read from the fitted curve at half-maximal effect.

SMILES | Potency [1] | Potency [2] | Potency [3] | Potency [4] | Potency [5] | max activation [6] [%] | Potency [7] | Potency [8] | Potency [9] | Potency [10] | Potency [6]
Nc1ccc(S(=O)(=O)Nc2ccccc2)cc1 | inactive | inactive | inactive | inactive | inactive | -5.46 | inactive | inactive | – | – | –
O=C(O)C(S)C(S)C(=O)O (stereo unspecified) | inactive | inactive | inactive | inactive | inactive | -9.28 | inactive | inactive | inactive | inactive | –
c1ccc(CNCCNCc2ccccc2)cc1 | inactive | inactive | inactive | inactive | inactive | -3.63 | inactive | inactive | 0.776 µM (active) | 7.76 µM (active) | –
COc1cc2c(cc1OC)C(C(C(=O)N(CCc1ccc(OC)c(OC)c1OC)CCc1ccc(OC)c(OC)c1OC)c1ccccc1)=NCC2 (stereo unspecified) | inactive | 26.6 µM (active) | inactive | 26.6 µM (active) | 2.66 µM (active) | – | inactive | 7.94 µM (active) | 5.49 µM (active) | 12.3 µM (active) | 2.51 µM (active)
COc1cc(C(=O)OCCCN2CCCN(CCCOC(=O)c3cc(OC)c(OC)c(OC)c3)CC2)cc(OC)c1OC | inactive | 23.7 µM (active) | inactive | 26.6 µM (active) | 29.8 µM (active) | – | – | – | – | – | –
OC(C#CCN1CCCC1)(c1ccccc1)c1ccccc1 | inactive | inactive | inactive | inactive | 23.7 µM (active) | 1.06 | 15.8 µM (active) | – | 11 µM (active) | 2.45 µM (active) | –
CCn1cc(C(=O)O)c(=O)c2cnc(N3CCNCC3)nc21 | inactive | inactive | inactive | inactive | inactive | -1.76 | inactive | inactive | inactive | – | –
CCOC(=O)c1cccnc1 | inactive | inactive | inactive | inactive | inactive | -3.51 | inactive | inactive | inactive | inactive | –
Cc1cccc(C)c1NC(=O)CN(CC(=O)O)CC(=O)O | inactive | inactive | inactive | inactive | inactive | -0.0723 | inactive | inactive | inactive | – | –
Cc1cccc(C)c1OCC(=O)N[C@@H](Cc1ccccc1)[C@@H](O)C[C@H](Cc1ccccc1)NC(=O)[C@H](C(C)C)N1CCCNC1=O | inactive | 26.6 µM (active) | inactive | 26.6 µM (active) | 29.8 µM (active) | – | – | 3.98 µM (active) | 15.5 µM (active) | 21.9 µM (active) | 11.2 µM (active)
COc1ccc(-c2nc3ccc(C4=NNC(=O)CC4C)cc3[nH]2)cc1 (stereo unspecified) | inactive | 23.7 µM (active) | inactive | inactive | 13.3 µM (active) | – | inactive | – | inactive | – | 22.4 µM (active)
Cc1cc(C(=O)O)ccc1[N+](=O)[O-] | inactive | inactive | inactive | inactive | inactive | – | – | – | 56.5 µM (active) | – | –
CC(C)Nc1ccc(NC(C)C)c2c1C(=O)c1ccccc1C2=O | inactive | 25.3 µM (active) | inactive | 16 µM (active) | 1.27 µM (active) | – | – | – | inactive | – | –
CCN(CC)CCNc1ccc(CNC=O)c2sc3ccc(OC)cc3c(=O)c12 | 61.1 µM (active) | 6.11 µM (active) | 30.6 µM (active) | 9.69 µM (active) | inactive | – | – | – | 6.33 µM (active) | – | –
O=C(O)CC(=O)C(=O)O | inactive | inactive | inactive | inactive | 48.7 µM (active) | – | – | – | inactive | – | –
CC(CC=O)c1ccccc1 (stereo unspecified) | inactive | inactive | inactive | inactive | 61.1 µM (active) | – | – | – | inactive | – | –
C/C=C/C=C/CO | inactive | inactive | inactive | inactive | inactive | – | – | – | inactive | – | –
C=CC1CC2C=CC1C2 (stereo unspecified) | inactive | inactive | inactive | inactive | inactive | – | – | – | inactive | – | –
O=[N+]([O-])c1ccc2[nH]ncc2c1 | inactive | inactive | inactive | inactive | inactive | – | – | – | inactive | – | –
CCCCC(CC)COC(=O)CCCCCCCCC(=O)OCC(CC)CCCC (stereo unspecified) | inactive | inactive | inactive | inactive | inactive | – | – | – | inactive | – | –
CC(C)(O)c1ccc(CNC(=O)c2cccnc2Oc2ccc(F)cc2)cc1 | inactive | inactive | inactive | inactive | 54.5 µM (active) | – | – | – | inactive | – | –
N=c1ccn2c(n1)O[C@H]1[C@H](O)[C@@H](CO)O[C@H]12 | inactive | inactive | inactive | inactive | inactive | 4.22 | – | inactive | inactive | inactive | –
CCN(CC)c1ccc(C(=C2C=CC(=[N+](CC)CC)C=C2)c2cc(S(=O)(=O)O)ccc2S(=O)(=O)[O-])cc1 | inactive | 26.6 µM (active) | inactive | 23.7 µM (active) | inactive | – | – | – | 13.8 µM (active) | – | –
C[Si](C)(CCCN)O[Si](C)(C)CCCN | inactive | inactive | inactive | inactive | inactive | – | – | – | 22.4 µM (active) | 39.9 µM (active) | –
Nc1cccc(S(=O)(=O)c2cccc(N)c2)c1 | inactive | inactive | inactive | inactive | inactive | – | – | – | inactive | – | –
O=C(OCCCCCCOC(=O)c1ccccc1)c1ccccc1 | inactive | inactive | inactive | inactive | inactive | – | – | – | inactive | – | –
